Screening data deposited in PubChem BioAssay by several laboratories.
Most compounds without a hit are left out; they make up all but 3.9% or so of the library.
Vc quorum ag: quorum light induction in luxS cqsA deficient V. cholerae; V. cholerae BH1578 lux reporter, luminescence, 6 h; activation, % at 18.7 µM; AID 588436; 0.16% of 350,000 active; in the data active = activation mostly above about 9.7%, no sharp cut-off; inconclusive = no clear call, values can overlap the other calls; inactive = mostly below about 3.7%
Autofluor counter: counter-screen for toxin protease inhibitors: compound fluorescence; compound autofluorescence counterscreen, microsphere flow cytometry; active compounds read high; fluorescence intensity (no concentration beside the values); 3.1% of 360,000 active; AID 624483; in the data active = fluorescence intensity above about 16000; inconclusive = no clear call, values can overlap the other calls
MazEF act: increases E. coli MazEF RNase cleavage of RNA; P0AE70; FAM/BHQ RNA-DNA oligo cleavage fluorescence, 5 h; activation, % at 20 µM; 0.32% of 350,000 active; AID 504720; in the data active = activation above about 50%
BoNT A protease: blocks Botulinum neurotoxin A light chain protease | AID 588499 | multiplex microsphere protease substrate cleavage, flow cytometry | inhibition, % at 10 µM | 0.17% of 360,000 active; also: plate controls were buffer without enzyme for full effect and enzyme alone for no effect
Anthrax LF prot: inhibitors of Bacillus anthracis lethal factor protease | 0.12% of 360,000 active | inhibition, % at 10 µM | multiplex microsphere protease cleavage assay, LF | P15917; also: plate controls were buffer without enzyme for full effect and enzyme alone for no effect
Target sequence (P15917 whole entry, looked up): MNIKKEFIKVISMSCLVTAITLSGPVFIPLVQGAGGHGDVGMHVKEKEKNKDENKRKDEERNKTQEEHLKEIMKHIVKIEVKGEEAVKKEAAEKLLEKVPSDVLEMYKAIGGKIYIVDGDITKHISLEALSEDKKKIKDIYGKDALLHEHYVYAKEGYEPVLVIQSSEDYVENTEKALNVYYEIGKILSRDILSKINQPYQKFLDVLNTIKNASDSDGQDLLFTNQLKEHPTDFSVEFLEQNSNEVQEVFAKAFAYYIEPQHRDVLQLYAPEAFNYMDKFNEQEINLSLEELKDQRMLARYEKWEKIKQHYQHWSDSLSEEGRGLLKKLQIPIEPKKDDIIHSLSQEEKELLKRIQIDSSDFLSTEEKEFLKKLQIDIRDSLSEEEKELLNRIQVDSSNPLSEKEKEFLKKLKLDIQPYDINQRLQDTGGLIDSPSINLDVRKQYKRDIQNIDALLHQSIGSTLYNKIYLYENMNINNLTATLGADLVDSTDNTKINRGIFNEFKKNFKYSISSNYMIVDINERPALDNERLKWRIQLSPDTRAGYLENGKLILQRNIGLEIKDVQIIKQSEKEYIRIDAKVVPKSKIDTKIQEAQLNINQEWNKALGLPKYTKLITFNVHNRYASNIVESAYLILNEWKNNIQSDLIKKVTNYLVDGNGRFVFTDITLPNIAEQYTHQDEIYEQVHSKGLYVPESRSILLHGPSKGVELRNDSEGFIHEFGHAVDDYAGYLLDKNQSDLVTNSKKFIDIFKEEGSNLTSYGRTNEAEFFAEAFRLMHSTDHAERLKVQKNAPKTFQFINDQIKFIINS
BoNT F protease: blocks Botulinum neurotoxin F light chain protease; Multiplex microsphere protease cleavage assay, flow cytometry; 0.22% of 360,000 active; inhibition, % at 10 µM; in the data active = inhibition above about 35%, passing the limit was not always enough; inconclusive = no clear call, values can overlap the other calls; also: plate controls were buffer without enzyme for full effect and enzyme alone for no effect
Starred values were filed as active, the others as inactive; i = inactive; ? = inconclusive; / = no result given. Rule as the data show it, unless noted: active = inhibition above about 30%; inconclusive = no clear call, values can overlap the other calls; inactive = below that.

SMILES	Vc quorum ag	Autofluor counter	MazEF act	BoNT A protease	Anthrax LF prot	BoNT F protease
O=C(NCc1cccs1)C1CCCN1S(=O)(=O)c1ccccc1F (centres undefined)	1	19819*	-5	?	-3	0
CSCCNC(=O)C1(C)CCN1C(=O)c1ccc(C(C)(C)C)cc1 (centres undefined)	0	3687	/	0	-2	2
Cc1c2ccccc2nc2c(F)c(NCCO)c(F)c(F)c12	-1	1980	63*	0	-6	-37
CC(C)Oc1cc(F)ccc1-c1cc(C(=O)NCCCn2ccnc2)[nH]n1	0	3664	/	0	-7	-6
CC(=O)OC1C(=O)N(Cc2ccccc2)C1c1ccc(C)cc1 (centres undefined)	0	4102	2	-2	5	-6
O=C1O[C@@H](c2ccccc2)C[C@@H](O)C(=O)CCCCc2ccccc21	/	6046	/	0	-2	3
COc1ccc(Nc2cc(C(=O)NCCCN3CCOCC3)c3ccccc3n2)cc1	0	6335	4	-2	-3	-3
CC(=O)Nc1ccc(NC(=O)C(C)OC(=O)c2cccs2)cc1 (centres undefined)	i	3817	3	-1	0	-4
CC(=O)c1cccc(S(=O)(=O)N2CCCC(c3nc(-c4ccc(C)o4)no3)C2)c1 (centres undefined)	0	17085*	-12	?	-2	-3
COc1ccc(OCCOC(=O)CNC(=O)c2ccc(F)cc2)cc1	-1	3483	11	0	-1	8
Cc1ccc(NC(=O)CCSc2nnc(-c3ccco3)o2)cc1	i	4498	-8	0	3	-3
O=CN1CCC(=O)N(Cc2ccccc2)c2ccccc21	-1	24835*	0	?	-2	-6
CC(=O)c1nc2ccccc2n1S(=O)(=O)c1ccc(Cl)cc1	0	18292*	-1	?	0	-13
CCOC(=O)C1CCN(Cc2cnc(Oc3ccc(C(C)(C)C)cc3)s2)CC1	-6	21136*	-2	-1	-4	-3
COc1ccc(CCNC(=O)COC(=O)CSc2ccc([N+](=O)[O-])cc2)cc1OC	0	/	0	/	/	/
O=C1Nc2ccccc2N(O)N1c1ccc(Cl)cc1	1	2426	3	0	-2	-5
O=C(c1c[nH]c2ccccc2c1=O)N1CCCCCC1	0	4577	8	0	-3	-3
C/C(Cl)=C/CSc1nnc2n(N)c(=O)c3ccccc3n12	33*	23180*	-5	0	-3	-2
CCOc1ccccc1NC(=O)COC(=O)C1COc2ccccc2O1 (centres undefined)	0	3824	-3	-1	-12	-8
Cc1oc(-c2ccccc2)cc1C(=O)Nc1ccccc1	17*	2847	1	0	-3	-4
CCc1c(C)nn(C(=O)/C(C#N)=C\N(C)C)c1C	i	3582	-3	-1	-4	-2
O=c1oc2ccccc2c(N2CCCCC2)c1CN1CCCCC1	25*	2637	-2	1	2	7
CCOc1ccccc1NC(=O)c1cnccn1	-1	4300	5	-1	-2	-2
CCN1/C(=C/c2ccc3cc(C)ccc3[n+]2CC)Sc2cc(C)ccc21	i	7083	75*	55*	-41	-63
Cc1nn(CC(=O)Nc2ccc3c(c2)CCC3)c(C)c1[N+](=O)[O-]	-1	3923	7	0	-6	-3
SMILES	Vc quorum ag	Autofluor counter	MazEF act	BoNT A protease	Anthrax LF prot	BoNT F protease
COCCCNC(=O)Cn1nc(-c2ccccc2OC)ccc1=O	i	3014	-4	0	1	4
COc1cccc(-c2n[nH]c(=S)n2Cc2ccco2)c1OC	0	20736*	3	6	-6	6
Cc1ccc(CCNS(=O)(=O)c2cc3c(cc2Cl)NC(=O)CO3)cc1	0	6527	-3	-1	-6	-5
CC(=O)c1cccc(NC(=O)c2csc(-n3nc(C)cc3C(F)(F)F)n2)c1	i	22022*	-2	?	0	-1
CN1/C(=C/C(=O)c2ccc(Cl)cc2)Sc2cc3c(cc21)OCO3	0	2510	431*	3	1	-1
Cc1cccc(N2CCN(S(=O)(=O)c3ccc4c(c3)CCN4C(=O)CCC(=O)O)CC2)c1C	-3	24315*	-16	-2	-2	-1
Cc1ccc(-c2nc(N/N=C/c3ccccc3[N+](=O)[O-])c3ccccc3n2)cc1	-1	16971*	33	-2	0	2
